Test results reported in PubChem BioAssay.
For some assays here: Measured potencies and affinities stand elsewhere. Activity calls are given as the source filed them. Unless noted, the rule behind the calls is not given here.

Experiments:
[1] = antimalarial activity against Dd2 strain (AID 2302;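 active = growth inhibition above 50% at the single 2 µM test dose, taken to imply half-maximal potency below 2 µM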;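 note: 0% = DMSO untreated growth and 100% = chloroquine plus artemisinin killed control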); details: P. falciparum Dd2 in RBCs, LDH growth readout, 72 h; at 2 µM; hits give high values
[2] = HepG2 cytotoxicity, primary screen, cytotoxicity control for P. falciparum antimalarial project, cell-based, ATP luminescence (AID 2303;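 active = inhibition above 50%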;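 note: 0% = DMSO wells and 100% = digitonin-killed cells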); details: HepG2 viability, 24-48 h, at 10 µM, hits give high values
[3] = biological target: L-lactate dehydrogenase (Plasmodium falciparum (isolate CDC / Honduras)) (UniProt Q27743); assay: PfLDH activity inhibition – cell lysate, 3D7 strain, counter-screen for P. falciparum growth inhibition project (AID 2304);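 note: 0% = vehicle and 100% = reference inhibitor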; details: P. falciparum 3D7 crude extract, LDH APAD/NBT absorbance; at 2 µM; hits give high values
Sequence of L-lactate dehydrogenase (Plasmodium falciparum (isolate CDC / Honduras)) (Q27743 whole entry, looked up): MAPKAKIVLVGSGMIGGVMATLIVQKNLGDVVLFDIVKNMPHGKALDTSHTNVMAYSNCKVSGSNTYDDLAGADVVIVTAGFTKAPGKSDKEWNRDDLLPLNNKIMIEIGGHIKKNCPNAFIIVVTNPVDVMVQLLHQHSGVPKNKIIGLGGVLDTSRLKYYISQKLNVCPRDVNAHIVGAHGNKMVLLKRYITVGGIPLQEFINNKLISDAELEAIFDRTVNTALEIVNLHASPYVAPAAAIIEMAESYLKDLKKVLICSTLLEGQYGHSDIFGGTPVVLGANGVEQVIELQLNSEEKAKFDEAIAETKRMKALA

[4] = inhibition of 3D7 malaria parasite growth – strain 3D7 (AID 2306);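 note: 0% = DMSO wells and 100% = chloroquine plus artemisinin control wells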; details: P. falciparum 3D7 erythrocytic growth, LDH absorbance, 72 h; at 2 µM; hits give high values
[5] = biological target: Calcium-dependent protein kinase 1 (Plasmodium falciparum (isolate 3D7)) (UniProt P62344); assay: PfCDPK1 kinase inhibitors, biochemical, TCAMS library (AID 1159585; cut-off not given, nearly all actives have IC50 up to about 0.98 µM;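 note: inhibitors leave more ATP so luminescence rises with inhibition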); details: recombinant PfCDPK1, Kinase-Glo ATP depletion luminescence
Sequence of Calcium-dependent protein kinase 1 (Plasmodium falciparum (isolate 3D7)) (P62344 whole entry, looked up): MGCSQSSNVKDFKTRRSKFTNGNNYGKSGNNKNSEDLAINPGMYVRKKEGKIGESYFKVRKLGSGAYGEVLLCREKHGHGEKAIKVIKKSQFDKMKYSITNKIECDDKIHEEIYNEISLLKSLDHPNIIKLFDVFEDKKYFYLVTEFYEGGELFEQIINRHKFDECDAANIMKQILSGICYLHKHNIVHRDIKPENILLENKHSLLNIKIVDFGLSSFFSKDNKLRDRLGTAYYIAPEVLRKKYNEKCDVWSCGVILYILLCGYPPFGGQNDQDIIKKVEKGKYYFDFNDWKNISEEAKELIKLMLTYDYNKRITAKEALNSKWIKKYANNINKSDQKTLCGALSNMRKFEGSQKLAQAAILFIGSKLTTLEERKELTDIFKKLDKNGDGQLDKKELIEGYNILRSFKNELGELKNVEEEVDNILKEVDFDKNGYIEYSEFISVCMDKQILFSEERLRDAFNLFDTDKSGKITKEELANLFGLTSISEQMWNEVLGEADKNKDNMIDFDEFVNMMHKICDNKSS

[6] = biological target: Plasmodium falciparum protein kinase 6 (PK6, PF3D7_1337100) (UniProt Q8IDW1); assay: PfPK6 kinase inhibitors, biochemical, TCAMS library (AID 1159586); details: recombinant PfPK6, Kinase-Glo ATP depletion luminescence
Sequence of Plasmodium falciparum protein kinase 6 (PK6, PF3D7_1337100) (Q8IDW1 1-305): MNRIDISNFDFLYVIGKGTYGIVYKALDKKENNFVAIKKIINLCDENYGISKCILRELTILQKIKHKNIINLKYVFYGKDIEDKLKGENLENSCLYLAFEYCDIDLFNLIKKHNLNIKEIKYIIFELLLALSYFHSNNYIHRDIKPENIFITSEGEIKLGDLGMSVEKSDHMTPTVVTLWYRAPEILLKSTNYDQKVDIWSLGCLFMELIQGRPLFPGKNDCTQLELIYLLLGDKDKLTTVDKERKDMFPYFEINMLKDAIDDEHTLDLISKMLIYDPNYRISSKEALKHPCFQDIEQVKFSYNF

[7] = biological target: Protein kinase 7 (PK7), Plasmodium falciparum 3D7 (PF3D7_0213400) (UniProt Q7YTF7); assay: inhibition of Plasmodium PK7 catalytic activity – biochemical, TCAMS antimalarial set, Kinase-Glo luminescence (AID 1159587); details: recombinant PfPK7, Kinase-Glo ATP depletion luminescence
Sequence of Protein kinase 7 (PK7), Plasmodium falciparum 3D7 (PF3D7_0213400) (Q7YTF7 1-343): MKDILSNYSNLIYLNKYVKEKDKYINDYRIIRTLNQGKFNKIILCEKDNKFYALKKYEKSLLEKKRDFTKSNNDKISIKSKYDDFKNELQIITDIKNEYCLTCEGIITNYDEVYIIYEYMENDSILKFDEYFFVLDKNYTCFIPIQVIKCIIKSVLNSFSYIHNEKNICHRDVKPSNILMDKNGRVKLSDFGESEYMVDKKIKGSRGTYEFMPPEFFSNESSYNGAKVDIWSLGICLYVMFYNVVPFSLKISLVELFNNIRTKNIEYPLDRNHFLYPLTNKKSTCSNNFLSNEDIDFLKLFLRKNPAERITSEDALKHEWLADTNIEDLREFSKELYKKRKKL

[8] = biological target: Calcium-dependent protein kinase 4 (Plasmodium falciparum (isolate 3D7)) (UniProt Q8IBS5); assay: PfCDPK4 kinase inhibitors, biochemical, TCAMS library (AID 1159588; cut-off not given, nearly all actives have IC50 up to about 0.91 µM); details: recombinant PfCDPK4, Kinase-Glo ATP depletion luminescence
Sequence of Calcium-dependent protein kinase 4 (Plasmodium falciparum (isolate 3D7)) (Q8IBS5 whole entry, looked up): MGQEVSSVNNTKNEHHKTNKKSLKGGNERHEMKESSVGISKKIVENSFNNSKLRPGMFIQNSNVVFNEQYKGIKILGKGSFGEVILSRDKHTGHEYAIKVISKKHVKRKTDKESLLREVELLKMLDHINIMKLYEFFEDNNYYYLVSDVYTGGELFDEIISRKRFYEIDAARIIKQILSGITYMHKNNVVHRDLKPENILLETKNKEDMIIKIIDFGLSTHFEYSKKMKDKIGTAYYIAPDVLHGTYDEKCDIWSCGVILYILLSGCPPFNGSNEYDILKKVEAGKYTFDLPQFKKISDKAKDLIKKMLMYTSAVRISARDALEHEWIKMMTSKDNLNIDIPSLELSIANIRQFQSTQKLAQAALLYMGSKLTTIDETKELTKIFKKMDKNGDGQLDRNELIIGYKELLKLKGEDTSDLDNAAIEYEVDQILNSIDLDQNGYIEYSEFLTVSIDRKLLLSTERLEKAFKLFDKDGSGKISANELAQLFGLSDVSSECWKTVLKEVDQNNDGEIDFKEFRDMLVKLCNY

O=C(Nc1cccc(-c2cccc(-c3nc4ccc(F)cc4[nH]3)c2)c1)c1csnn1
active: growth inhibition [4] 95%
inactive: growth inhibition [1] 29% | inhibition [2] 23% | inhibition [3] -4% | outcome [5] | outcome [6] | outcome [7] | outcome [8]

FC(F)(F)c1ccc2nc(-c3ccc(-c4cccc(CN5CCCCC5)c4)cc3)[nH]c2c1
inactive: inhibition [2] 22% | inhibition [3] 2% | outcome [5] | outcome [6] | outcome [7] | outcome [8]
active: growth inhibition [1] 99% | growth inhibition [4] 100%

CC(=O)CC(=O)N1CCN(c2ccccc2)CC1
inactive: growth inhibition [1] -6% | inhibition [3] -1% | outcome [5] | outcome [6] | outcome [7] | outcome [8]
active: inhibition [2] 54% | growth inhibition [4] 85%

O=C(NC1CCCC1)c1ccc(N2CCC(NCc3cccc(C(F)(F)F)c3)CC2)cc1
inactive: inhibition [2] 11% | inhibition [3] 1% | outcome [5] | outcome [6] | outcome [7] | outcome [8]
active: growth inhibition [1] 75% | growth inhibition [4] 87%

COc1cc(NC(=O)N2CCOC(CCN3CCC4(CCc5ccccc54)CC3)(c3ccc(Cl)c(Cl)c3)C2)cc(OC)c1 (stereo not given)
active: growth inhibition [1] 50% | growth inhibition [4] 87%
inactive: inhibition [2] 29% | inhibition [3] 3% | outcome [5] | outcome [6] | outcome [7] | outcome [8]

Cc1ccc2nc(-c3ccccc3)cc(NN=Cc3cccnc3)c2c1
active: growth inhibition [4] 99%
inactive: growth inhibition [1] 39% | inhibition [2] 12% | inhibition [3] 1% | outcome [5] | outcome [6] | outcome [7] | outcome [8]

COc1ccc2nc(SC(C)C(=O)c3c[nH]c4ccccc34)[nH]c2c1 (stereo not given)
active: growth inhibition [1] 98% | growth inhibition [4] 100%
inactive: inhibition [2] -3% | inhibition [3] 0% | outcome [5] | outcome [6] | outcome [7] | outcome [8]

COc1ccc(OC(C)CNC(=O)c2cc([N+](=O)[O-])ccc2-c2ccc(OC)cc2)cc1 (stereo not given)
inactive: growth inhibition [1] 44% | inhibition [2] 18% | inhibition [3] 3% | outcome [5] | outcome [6] | outcome [7] | outcome [8]
active: growth inhibition [4] 92%

Cc1cc(NC(=O)Nc2ccc3ncccc3c2)c2ccccc2n1
active: growth inhibition [4] 93%
inactive: growth inhibition [1] 27% | inhibition [2] 6% | inhibition [3] -3% | outcome [5] | outcome [6] | outcome [7] | outcome [8]

NC1CCN(c2nc(NCCc3ccc(O)cc3)nc(NCc3ccccc3-c3ccccc3)n2)CC1
active: growth inhibition [4] 99%
inactive: growth inhibition [1] 32% | inhibition [2] 14% | inhibition [3] 4% | outcome [5] | outcome [6] | outcome [7] | outcome [8]

CC(=O)N(C)C1CCN(Cc2cccc(-c3ccc(-c4nc5ccc(F)cc5[nH]4)cc3)c2)C1 (stereo not given)
active: growth inhibition [4] 92%
inactive: growth inhibition [1] 19% | inhibition [2] 24% | inhibition [3] 0% | outcome [5] | outcome [6] | outcome [7] | outcome [8]

CS(=O)(=O)CCNCc1cccc(-c2cc3nccc(Nc4ccc(Oc5ccccc5)cc4)c3cc2Cl)c1
inactive: inhibition [2] 2% | inhibition [3] -3% | outcome [5] | outcome [6] | outcome [7] | outcome [8]
active: growth inhibition [1] 82% | growth inhibition [4] 100%

CC(=O)c1c(Cc2cccc(C(F)(F)F)c2)c[nH]c1C
active: growth inhibition [1] 92% | growth inhibition [4] 94%
inactive: inhibition [2] 6% | inhibition [3] 7% | outcome [5] | outcome [6] | outcome [7] | outcome [8]

COc1cc(-c2cnc(N)c(-c3nc4ccccc4[nH]3)c2)cc(OC)c1OC
active: growth inhibition [1] 57% | inhibition [2] 59% | growth inhibition [4] 101%
inactive: inhibition [3] 7% | outcome [5] | outcome [6] | outcome [7] | outcome [8]

O=c1cc(-c2ccc3ccccc3c2)[nH]c2ccccc12
active: growth inhibition [4] 81%
inactive: growth inhibition [1] 44% | inhibition [2] 25% | inhibition [3] -3% | outcome [5] | outcome [6] | outcome [7] | outcome [8]

COc1ccc(CNC2CCN(c3ccc(NC(=O)c4cccc(Cl)c4)cc3)CC2)cc1OC
inactive: growth inhibition [1] 13% | inhibition [2] 26% | inhibition [3] 6% | outcome [5] | outcome [6] | outcome [7] | outcome [8]
active: growth inhibition [4] 96%

Nc1cccc(CNCc2cccc(-c3cccc(-c4nc5ccccc5[nH]4)c3)c2)c1
active: growth inhibition [1] 84% | growth inhibition [4] 101%
inactive: inhibition [2] 1% | inhibition [3] -7% | outcome [5] | outcome [6] | outcome [7] | outcome [8]

CN(C)c1ccnc2ccc(NC(=O)Nc3ccnc4ccccc34)cc12
active: growth inhibition [1] 99% | growth inhibition [4] 100%
inactive: inhibition [2] 15% | inhibition [3] 3% | outcome [5] | outcome [6] | outcome [7] | outcome [8]

CCN(CC)S(=O)(=O)c1cc(-c2ccc(=O)n(CC(=O)c3ccc(C)cc3)n2)ccc1C
inactive: inhibition [2] 6% | inhibition [3] -3% | outcome [5] | outcome [6] | outcome [7] | outcome [8]
active: growth inhibition [1] 66% | growth inhibition [4] 86%

Cc1ccc(/C=C/C(=O)NCCCCCN2CCCN(C(=O)Nc3ccc(Cl)c(Cl)c3)CC2)cc1
inactive: growth inhibition [1] 1% | inhibition [2] 24% | inhibition [3] 2% | outcome [5] | outcome [6] | outcome [7] | outcome [8]
active: growth inhibition [4] 95%

O=C1COc2ccccc2N1C/C=C(\CN1CCC(c2ccccc2)CC1)c1cc(Cl)cc(Cl)c1
active: growth inhibition [1] 72% | growth inhibition [4] 91%
inactive: inhibition [2] 14% | inhibition [3] -4% | outcome [5] | outcome [6] | outcome [7] | outcome [8]

COc1ccc2nccc(N3CCC(CCNCc4ccc5c(n4)NC(=O)CS5)CC3)c2n1
inactive: inhibition [2] 32% | inhibition [3] -1% | outcome [5] | outcome [6] | outcome [7] | outcome [8]
active: growth inhibition [1] 75% | growth inhibition [4] 102%

Cc1ccc(S(=O)(=O)N2CCCN(C(=O)c3cc(-c4ccccc4)n[nH]3)CC2)cc1
inactive: inhibition [2] 11% | inhibition [3] -2% | outcome [5] | outcome [6] | outcome [7] | outcome [8]
active: growth inhibition [1] 93% | growth inhibition [4] 96%

CCCn1c(Sc2ccc(C#N)c([N+](=O)[O-])c2)nnc1-c1ccc(OC)cc1
active: growth inhibition [1] 95% | growth inhibition [4] 94%
inactive: inhibition [2] -6% | inhibition [3] -2% | outcome [5] | outcome [6] | outcome [7] | outcome [8]

CN1CCN(CCCN(Cc2cccc(-c3ccc(CNCCc4ccccc4)cc3)c2)C(=O)c2cccs2)CC1
active: growth inhibition [1] 97% | inhibition [2] 86% | growth inhibition [4] 101%
inactive: inhibition [3] 2% | outcome [5] | outcome [6] | outcome [7] | outcome [8]

Cc1nc(N)nc(N)c1CCCOc1ccc(Br)cc1
inactive: growth inhibition [1] 5% | inhibition [2] 30% | inhibition [3] 1% | outcome [5] | outcome [6] | outcome [7] | outcome [8]
active: growth inhibition [4] 97%

CC(C)c1cccc(C(NC(=O)[C@H]2Cc3ccccc3CN2C(=O)c2cccc(N3CCOCC3)c2)C2CCCC2)c1 (stereo not given in full)
inactive: inhibition [2] 3% | inhibition [3] 1% | outcome [5] | outcome [6] | outcome [7] | outcome [8]
active: growth inhibition [1] 96% | growth inhibition [4] 94%

CS(=O)(=O)c1ccc(CCNCc2ccc(-c3ccc(CNC4Cc5ccccc5C4)cc3)nc2)cc1
inactive: inhibition [2] 18% | inhibition [3] -3% | outcome [5] | outcome [6] | outcome [7] | outcome [8]
active: growth inhibition [1] 80% | growth inhibition [4] 100%

COc1ccc(F)cc1-c1ccc(C(=O)N2CCCN(c3ccc(C(F)(F)F)cn3)CC2)cc1
inactive: inhibition [2] 4% | inhibition [3] -3% | outcome [5] | outcome [6] | outcome [7] | outcome [8]
active: growth inhibition [1] 100% | growth inhibition [4] 101%

COc1ccccc1CCNc1nc(C)cc(N[C@@H](Cc2ccccc2)C(=O)NCc2cccc(F)c2)n1
inactive: inhibition [2] 31% | inhibition [3] -2% | outcome [5] | outcome [6] | outcome [7] | outcome [8]
active: growth inhibition [1] 86% | growth inhibition [4] 99%

COc1ccc(C=NNc2cc(C)nc3ccc(OC)cc23)c(OC)c1
active: growth inhibition [1] 95% | growth inhibition [4] 100%
inactive: inhibition [2] 23% | inhibition [3] -5% | outcome [5] | outcome [6] | outcome [7] | outcome [8]

N#Cc1ccc(N2CCN(Cc3ccc(-c4ccc(-c5nc6ccc(C(F)(F)F)cc6[nH]5)cc4)cc3)CC2)nc1
active: growth inhibition [1] 90% | growth inhibition [4] 101%
inactive: inhibition [2] 19% | inhibition [3] 4% | outcome [5] | outcome [6] | outcome [7] | outcome [8]

Cc1nc(-c2nc(N3CCOCC3)ncc2-c2ccsc2)sc1C
inactive: inhibition [2] 5% | inhibition [3] -7% | outcome [5] | outcome [6] | outcome [7] | outcome [8]
active: growth inhibition [1] 75% | growth inhibition [4] 89%

N#Cc1cccc(NC(=O)Nc2ccc(-c3ccc(-c4nc5ccc(C(F)(F)F)cc5[nH]4)cc3)cc2)c1
inactive: inhibition [3] -2% | outcome [5] | outcome [6] | outcome [7] | outcome [8]
active: growth inhibition [1] 100% | inhibition [2] 51% | growth inhibition [4] 102%

Cc1ccc(CNC(=O)[C@H](Cc2ccccc2)Nc2cc(C)nc(NCc3ccccc3C)n2)cc1
inactive: inhibition [2] 23% | inhibition [3] 0% | outcome [5] | outcome [6] | outcome [7] | outcome [8]
active: growth inhibition [1] 50% | growth inhibition [4] 97%

O=C(Nc1cccc(C(F)(F)F)c1)c1cccc(S(=O)(=O)NCC2CCCN(Cc3ccccc3)C2)c1 (stereo not given)
active: growth inhibition [4] 94%
inactive: growth inhibition [1] 3% | inhibition [2] 17% | inhibition [3] 2% | outcome [5] | outcome [6] | outcome [7] | outcome [8]

O=C(CCCCCNC(=O)c1ccc(O)c(-c2ccc(Cl)c(Cl)c2)c1)NC1CCCc2ccccc21 (stereo not given)
active: growth inhibition [4] 97%
inactive: growth inhibition [1] 13% | inhibition [2] -7% | inhibition [3] -6% | outcome [5] | outcome [6] | outcome [7] | outcome [8]

CCc1cc(-c2onc(C)c2-c2cc3ccccc3o2)c(O)cc1OC
inactive: growth inhibition [1] 33% | inhibition [2] 48% | inhibition [3] -2% | outcome [5] | outcome [6] | outcome [7] | outcome [8]
active: growth inhibition [4] 95%

COc1ccc(C(=O)O)cc1OCc1ccccc1
active: growth inhibition [4] 99%
inactive: growth inhibition [1] -3% | inhibition [2] -3% | inhibition [3] 3% | outcome [5] | outcome [6] | outcome [7] | outcome [8]

O=C(Nc1ccc([N+](=O)[O-])cc1)Nc1cc(OCC(F)(F)F)cc(OCC(F)(F)F)c1
active: growth inhibition [1] 100% | inhibition [2] 71% | growth inhibition [4] 100%
inactive: inhibition [3] 5% | outcome [5] | outcome [6] | outcome [7] | outcome [8]
